# Out of some 360,000 compounds screened, about 3,100 (0.86%) were called active.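 Rule for the calls: active = inhibition or corrected inhibition above about 18%, plus a signal ratio from 0.5 to 1.5 (limit read from the data, passing the limit was not always enough); inactive = the rest.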 What follows is part of a selection rich in actives, with near analogues and random picks from the rest.
# Molecular target: Neuropilin-1 (Homo sapiens) (UniProt O14786)
# Experiment: modulators of CendR peptide binding to NRP-1, primary screen, biochemical, fluorescence polarization, uHTS (AID 602438)
# Conditions: FAM-RPARPAR peptide binding to NRP-1, fluorescence polarization; at 25 µM; stronger effect = higher value
# Neuropilin-1 (Homo sapiens), sequence (O14786 whole entry, looked up): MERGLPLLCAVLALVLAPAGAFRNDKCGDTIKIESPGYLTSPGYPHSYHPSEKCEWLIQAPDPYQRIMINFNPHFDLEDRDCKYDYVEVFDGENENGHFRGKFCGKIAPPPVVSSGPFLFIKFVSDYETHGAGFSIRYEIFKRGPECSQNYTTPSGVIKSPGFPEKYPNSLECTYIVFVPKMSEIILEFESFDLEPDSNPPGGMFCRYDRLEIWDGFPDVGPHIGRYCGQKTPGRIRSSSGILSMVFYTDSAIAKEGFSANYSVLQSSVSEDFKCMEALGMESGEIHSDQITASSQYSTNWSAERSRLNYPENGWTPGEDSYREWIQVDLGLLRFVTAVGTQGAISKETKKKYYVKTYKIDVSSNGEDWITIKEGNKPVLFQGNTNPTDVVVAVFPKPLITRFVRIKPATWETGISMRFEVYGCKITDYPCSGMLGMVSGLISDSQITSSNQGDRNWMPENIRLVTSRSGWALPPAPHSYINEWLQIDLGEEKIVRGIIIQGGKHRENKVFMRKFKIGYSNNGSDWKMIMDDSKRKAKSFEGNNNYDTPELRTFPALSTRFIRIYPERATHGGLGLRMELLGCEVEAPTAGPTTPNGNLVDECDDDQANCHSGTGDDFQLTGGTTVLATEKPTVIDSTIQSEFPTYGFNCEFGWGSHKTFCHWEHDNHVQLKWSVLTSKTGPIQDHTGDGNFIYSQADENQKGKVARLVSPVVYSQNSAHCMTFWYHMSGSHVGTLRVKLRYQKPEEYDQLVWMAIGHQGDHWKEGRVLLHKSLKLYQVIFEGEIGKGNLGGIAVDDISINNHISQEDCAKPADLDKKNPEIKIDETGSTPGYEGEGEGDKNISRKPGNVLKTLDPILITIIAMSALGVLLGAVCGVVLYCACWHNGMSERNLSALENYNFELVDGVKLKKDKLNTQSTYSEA
row,Compound,inhibition
1,COc1ncnc2c1ncn2CCCNCCN1CCOCC1,1% (inactive)
2,O=C(CN1C(=O)NC(Cc2c[nH]c3ccccc23)C1=O)Nc1ccccc1C(F)(F)F (stereo not drawn),-6.7% (inactive)
3,Cc1cc(Nc2ccc(C)c(C)c2)n2ncnc2n1,4.8% (inactive)
4,COC(=O)c1c(C)[nH]c(C(=O)NCCc2ccc(S(N)(=O)=O)cc2)c1C,-1.4% (inactive)
5,CCN(CC)C(=O)c1nc[nH]c1C(=O)N(C)Cc1ccccc1,29.2% (active)
6,CC1(C)S[C@@H]2[C@H](NC(=O)COc3ccccc3)C(=O)N2C1C(=O)OCc1ccccc1 (stereo partly drawn),26.2% (active)
7,COCn1c(C(O)c2ccccc2)cc2ccccc21 (stereo not drawn),8.1% (inactive)
8,Cc1nc(-c2ccc(F)cc2)c(CC(=O)N(C)CC(=O)Nc2c(C)cccc2C)s1,-11.9% (inactive)
9,O=C(NCCN1CCOCC1)c1ccccc1N1C(=O)[C@@H]2Cc3c([nH]c4ccccc34)C(c3cccc(Cl)c3)N2C1=O (stereo partly drawn),-5.5% (inactive)
10,CCc1nc2c(OCc3ccc(C(=O)OC)cc3)cccn2c1N(C)C(=O)C(C)C,13.8% (inactive)
11,COCCN(C(=O)COC(=O)Cc1cccc(OC)c1)c1c(N)n(Cc2ccccc2)c(=O)[nH]c1=O,3.8% (inactive)
12,COc1ccc(Nc2nc(-c3cccnc3)nc3ccccc23)cn1,55.4% (active)
13,O=[N+]([O-])c1ccc(NC(=S)N2CCN(c3ccccn3)CC2)cc1,5% (inactive)
14,Cc1ccc(-c2noc(C3CCCN(C(=O)c4cccc(Cl)c4)C3)n2)o1 (stereo not drawn),3.6% (inactive)
15,COc1cc(OC)cc(C(=O)N[C@H](C(=O)NNC(=O)c2ccc(Br)cc2)C(C)C)c1,22.8% (active)
16,N#CCN(C(=O)COC(=O)C1CC2CCCC(C1)C2=O)c1ccccc1 (stereo not drawn),-17.5% (inactive)
17,CCCCCCCCCCOC(=O)C[N+](C)(C)CC1CCCCC1O (stereo not drawn),18.2% (inactive)
18,CSc1nnnn1-c1c(C)cc(C)cc1C,9.3% (inactive)
19,Cn1c(=O)c2c(nc(OCc3cccnc3)n2Cc2ccccc2)n(C)c1=O,28.5% (active)
20,Cc1cc(/C=N/NC(=O)CC2(C)OCCO2)c(C)n1-c1ccc(Cl)c(Cl)c1,-7.8% (inactive)
21,Cc1ccc(OCC(=O)Nc2ccc(C(=O)O)cc2NC(=O)COc2ccc(C)c(C)c2)cc1C,0.7% (inactive)
22,CCOCCCn1c(SCC(=O)Nc2cc(OC)ccc2OC)nc2ccccc2c1=O,6.3% (inactive)

row,Compound,inhibition
1,Cc1onc(-c2ccccc2)c1C(=O)N1CCN(S(=O)(=O)c2ccccc2C(F)(F)F)CC1,-195% (inactive)
2,CCN(CC(=O)Nc1c(F)cccc1F)C(=O)c1ccc(-c2ccccc2)cc1,4.3% (inactive)
3,COc1ccc(CNC(=O)[C@H](Cc2c[nH]c3ccccc23)NC(C)=O)cc1OC,-6.3% (inactive)
4,COc1ccc(-c2c(C#N)cnc(C)c2C)c(O)c1OC,37.9% (active)
5,O=C(Nc1cccc(OCC(=O)N2CCOCC2)c1)C1CCCCC1,21.3% (active)
6,COc1ccc(C)cc1N(CC(=O)NC(C)c1ccccc1)S(C)(=O)=O (stereo not drawn),3.7% (inactive)
7,COc1ccc(C2=Nn3c(nnc3-c3ccccc3OC)SC2)cc1OC1CCCC1,2.4% (inactive)
8,Nc1c(C(=O)c2cccs2)sc2nsc(SCCN3CCCCC3)c12,131% (inactive)
9,O=C1c2ccccc2C(=O)C1c1ccccc1,-13.9% (inactive)
10,CCCNC(=O)c1cc2c(c(-c3cccc(-c4ccc(C#N)cc4)c3)n1)[C@@H](CCO)N(C(=O)CC)C2,8.8% (inactive)
11,COc1cc2c(cc1OC)C(C(C)C)=NC(C)(C)C2,-1.6% (inactive)
12,Cc1cccc(NC(=O)C2CCN(C(=O)NC3CCCCC3)CC2)c1,-7.7% (inactive)
13,CN1CCN(c2cc3c(cc2F)c(=O)c(C(=O)O)cn3CCF)CC1,11.3% (inactive)
14,Cc1ccc(-c2nc(CS(=O)CC(=O)N3CCN(c4ncccn4)CC3)c(C)o2)cc1 (stereo not drawn),-11.2% (inactive)
15,Cc1ccc(S(=O)(=O)/N=C2\C=C(NS(=O)(=O)c3ccc(C)cc3)C(=O)c3ccccc32)cc1,24.8% (inactive)
16,Cc1nnc(CN(C)Cc2cn[nH]c2-c2ccc(-c3ccccc3)cc2)o1,-2.9% (inactive)
17,CC(C)CN(C(=O)c1cccc(S(=O)(=O)N2CCCCC2)c1)C1CCS(=O)(=O)C1 (stereo not drawn),-6.3% (inactive)
18,Cc1cccc(NS(=O)(=O)c2cc(Cl)ccc2Cl)n1,7.9% (inactive)
19,COc1cccc(N(C(=O)c2ccn[nH]2)C2(C(=O)Nc3c(C)cccc3C)CCCCC2)c1,20.6% (active)
20,Cc1cc(C)cc(N(CCC#N)C(=O)CN2C(=O)NC3(CCCC3)C2=O)c1,-5.9% (inactive)
21,CNS(=O)(=O)c1cnccc1N1CCN(c2cccc(C)c2)CC1,-5.1% (inactive)
22,Cc1ccc(OCC(=O)N2CCN(C(=O)c3cccnc3)CC2)cc1,6.1% (inactive)

row,Compound,inhibition
1,Cc1nc2ccc(C(=O)O)cc2[nH]1,24.6% (active)
2,Cc1n[nH]c(=O)c2c(NC(=O)COC(=O)c3ncc(Cl)c(Cl)c3Cl)oc(C)c12,4.1% (inactive)
3,O=C(Nc1c2c(nn1-c1ccc(F)cc1)CS(=O)C2)C12CC3CC(CC(C3)C1)C2 (stereo not drawn),5.1% (inactive)
4,Cc1ccc(C2NC(=S)NC3=C2N2CCC3CC2)cc1 (stereo not drawn),11.9% (inactive)
5,C=C(C)C1CC=C(C)/C(=N/NC(=O)CCCNc2cccc(C)c2)C1 (stereo not drawn),1.4% (inactive)
6,Cc1ccccc1C(=O)N1CCC(C(=O)Oc2ccc(C#N)cc2)CC1,-0.1% (inactive)
7,COC(=O)Nc1ncc(CN2CCCCC2)s1,6.1% (inactive)
8,Cc1ccccc1NC(=O)c1cc(S(=O)(=O)N2CCOCC2)cs1,15% (inactive)
9,CN(CC(=O)NCCc1ccc(S(N)(=O)=O)cc1)CC(=O)Nc1ccc(F)c(F)c1F,7.4% (inactive)
10,CCOC(=O)C1(Cc2ccccc2C(F)(F)F)CCN(C(=O)c2cc(C)n(C)n2)CC1,-5.9% (inactive)
11,Cc1cc(C)c(S(=O)(=O)N2C=CC(C(F)(F)F)=NCC2)c(C)c1,3.5% (inactive)
12,CC12COC3(C(=O)Nc4ccc(Cl)cn4)CC1CCC32C (stereo not drawn),-0.2% (inactive)
13,CCOC(=O)C1CCN(C(=O)CN2C(=O)NC(C)(c3ccc4cc(OC)ccc4c3)C2=O)CC1 (stereo not drawn),-3.2% (inactive)
14,CCOc1ccc(CCNC(=O)C2=C(C)C(=O)OC23CCC(C)CC3)cc1OCC (stereo not drawn),-1.3% (inactive)
15,CN(C)C(=O)COC(=O)c1cccc(S(=O)(=O)N2CC3(C)CC2CC(C)(C)C3)c1 (stereo not drawn),9.7% (inactive)
16,Cc1nc(S(=O)(=O)c2ccc(Br)cc2)nc2c1CCC2,0.1% (inactive)
17,O=C(c1cccc(F)c1)N1CCN(c2ccc([N+](=O)[O-])c(N3CCCCC3)c2)CC1,44.3% (active)
18,COc1ccc(N2CCN(C(=O)[C@@H](NC(=O)c3cc(OC)cc(OC)c3)C(C)C)CC2)cc1,4% (inactive)
19,CCOC(=O)C1(Cc2ccccc2C)CCCN(C(=O)CN2C(=O)CSC2=O)C1 (stereo not drawn),5.9% (inactive)
20,Cc1cccc(C)c1NC(=O)CN1CCN(c2ccc(F)cc2)CC1,19.5% (active)
21,CCOC(=O)c1cc2cc(C)ccc2[nH]1,1.1% (inactive)
22,CC1=NN(C(=O)c2ccccc2Br)C(O)(c2cccnc2)C1 (stereo not drawn),-1.7% (inactive)

row,Compound,inhibition
1,Cc1cccc(C)c1NC(=O)C1(N(C(=O)c2ccccn2)c2ccc(O)cc2)CCCCC1,-2.4% (inactive)
2,C#CC(C)(C)NC(=O)c1cnc(-c2ccccc2)nc1-c1ccccc1,-0.8% (inactive)
3,CC(=O)N/C(=C\c1ccccc1)C(=O)OC(C)C(=O)N(C)c1ccccc1 (stereo not drawn),6.8% (inactive)
4,CC(=O)NCC(=O)N(C)C(C(=O)Nc1ccc2c(c1)OCCO2)c1ccccc1 (stereo not drawn),-6% (inactive)
5,COC(=O)C1CCN(CC(N)=O)CC1,-10.1% (inactive)
6,COc1cc2c(cc1OC)C(Nc1ccc(S(N)(=O)=O)cc1)=NC(C)(C)C2,26.3% (active)
7,O=C(/C=N/O)Nc1ccccc1,3.7% (inactive)
8,CCCCn1nnnc1C(c1cc2ccccc2o1)N(C)Cc1ccc(Cl)c(Cl)c1 (stereo not drawn),26.3% (active)
9,CC(C)Cc1nc(Nc2ccc(S(=O)(=O)N3CCCC3)cc2)c2nnn(Cc3ccccc3)c2n1,-9.8% (inactive)
10,O=C(CSc1nnc(-c2cccs2)n1Cc1ccco1)c1ccc2c(c1)OCO2,37.5% (active)
11,CN(C)CCOC(=O)C(c1ccccc1)C1(O)CCCC1 (stereo not drawn),5.3% (inactive)
12,Cn1cccc1C1(C(F)(F)F)NCCNC1=O (stereo not drawn),-1.4% (inactive)
13,O=C(COc1ccc(S(=O)(=O)NCCc2ccccc2)cc1)N1CCCC1,0.6% (inactive)
14,O=C1CCC/C=C\C[C@@H](CC(=O)N(CCO)Cc2ccccc2)C(=O)NCCO1,4.9% (inactive)
15,Cc1ccc(N(C(=O)CNC(=O)c2ccco2)C(C(=O)NC2CCCC2)c2ccncc2)cc1 (stereo not drawn),18.5% (active)
16,CCOc1ccc(-c2nc(C)sc2CC(=O)O)cc1,0.2% (inactive)
17,CCOC(=O)c1cccnc1NC(=O)c1ccncc1,-9.5% (inactive)
18,CC1CCC(NC(=O)CN(C)S(=O)(=O)c2ccc3c(c2)c(=O)n(C)c(=O)n3C)CC1 (stereo not drawn),25.4% (active)
19,CC1O[C@@H](OC2C(O)C(C)O[C@H](OC(=O)[C@]34CCC(C)(C)C[C@H]3C3=CCC5[C@@]6(C)CC(O)C(O[C@@H]7OC(CO)C(O)[C@@H](O)[C@@H]7O)[C@@](C)(C(=O)O)C6CC[C@@]5(C)[C@]3(CO)CC4)C2O[C@H]2OC(C)[C@@H](O[C@@H]3OCC(O[C@@H]4OC(CO)C(O)[C@H](O)C4O)[C@@H](O)[C@@H]3O)[C@H](O)C2O)C(O)C(O)C1O (stereo partly drawn),36.2% (active)
20,CCOC(=O)c1ccc(NC(=S)N2CCN(c3ccccn3)CC2)cc1,11.2% (inactive)
21,O=C(CN1CCN(Cc2ccc(F)cc2Cl)C1=O)NCc1cccs1,-1.9% (inactive)
22,COCC1CCN(C(=O)CCc2nnc(C3(c4ccc(Cl)cc4)CCC3)o2)C1 (stereo not drawn),11.4% (inactive)
